Assay [1] is described as follows: yeast TOR pathway RPL19A-GFP modulators, primary screen, cell-based, S. cerevisiae, multiplex flow cytometry (AID 1862; in the data active = percent of DMSO control GFP below about 86%;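 also: lower values mimic rapamycin by blocking the RPL19A rise seen in DMSO cells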). Conditions: S. cerevisiae RPL19A-GFP strain, flow cytometry fluorescence, 3 h; at 10 µM; stronger effect = lower value. On the technique in general: In flow cytometry, cells or beads pass a laser one at a time.
A short description of assay [2]: modulators of MEP2-GFP levels in yeast, primary screen, S. cerevisiae, multiplex flow cytometry (AID 1867;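 active = GFP response, as percent of the DMSO control, above the screen-wide mean plus 3 SD, about 139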;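 also: median GFP channel fluorescence of barcode-gated MEP2-GFP cells measured by flow cytometry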). The settings on record: S. cerevisiae MEP2-GFP strain, 3 h, at 10 µM, stronger effect = higher value, 100% means same as DMSO wells.
Assay [3] in a line: modulators of CIT2-GFP expression in yeast, primary screen, S. cerevisiae, GFP fusion, multiplex flow cytometry (AID 1870;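 active = percent response above a set limit, the screen-wide mean plus 3 SD, cut at about 130% in these data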;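 also: barcoded CIT2-GFP strain pooled with four other GFP strains with rapamycin as positive control; median GFP fluorescence per well over plate mean of DMSO wells so 100% = DMSO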). Conditions: 3 h, at 10 µM, stronger effect = higher value.
Assay [4] can be described thus: modulators of LAP4-GFP expression in yeast, primary screen, S. cerevisiae, multiplex flow cytometry (AID 1873;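 active = GFP signal, as percent of the solvent control, above the screen mean plus 3 SD, about 149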). The settings on record: 3 h, at 10 µM, stronger effect = higher value.
Assay [5] can be described thus: modulators of AGP1-GFP expression in yeast TOR pathway, primary screen, cell-based, multiplex flow cytometry, S. cerevisiae (AID 1887;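 active = GFP signal above the screen-wide mean plus 3 SD, that is over about 124.5% of the solvent control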;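 also: AGP1-GFP fusion strain of S. cerevisiae within a five-strain barcoded multiplex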). Conditions: 3 h, at 10 µM, stronger effect = higher value.
Assay [6] can be described thus: inhibitors of CD8+ T cell-vesicle binding, pilot screen, LFA-1/ICAM-1 modulator project, MLPCN validation set, flow cytometry (AID 2523;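 active = response below a set limit, under 55% cells CD8-positive and vesicle-bound, and CD8 cells' 90th-percentile brightness under 279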;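 as to vesicle binding response: mean PE anti-B7-1 fluorescence of CD8+ cells relative to row control; 100% = QL9-loaded vesicles with DMSO vehicle in the same plate row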). Conditions: 2C mouse CD8+ T cells, at 7 µM, stronger effect = lower value; double positive events: measured here: CD8+/vesicle+ event percentage.
Assay [7] addresses Integrin beta-1 (Homo sapiens) + Integrin alpha-4 (Homo sapiens) (UniProt P13612+P05556). The assay can be described thus: inhibition of HUTS-21 binding to VLA-4, pilot screen, VLA-4 allosteric modulator project, U937 cells, HUTS-21 mAb, flow cytometry, validation set (AID 2674;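 active = inhibition above 50%, about 3 SD of the validation set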;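 also: antibody binding induced by the VLA-4 ligand LDV present at three times its Kd; 0% = LDV ligand with antibody and no compound and 100% = antibody without LDV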). The settings on record: HUTS-21 LIBS mAb binding, at 6.7 µM, stronger effect = higher value, binding induced by LDV ligand.

Assay [8] in a line: superoxide lowering in aged yeast cells, pilot screen, validation compound set (AID 2706;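 active = superoxide response below 65% of plate, a cut near 3 SD across the whole screen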;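 also: yeast exposed to compound for one week at 30 degrees C before staining; 100% = mean of all compound wells on the same plate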). Conditions: S. cerevisiae aging, superoxide DHE fluorescence; at 10 µM; stronger effect = lower value.
The target in assay [9] is Beta-adrenergic receptor kinase 1 (Homo sapiens) (UniProt P25098). The assay can be described thus: GRK2 binders displacing RNA aptamer, biochemical, validation, human GRK2, bead flow cytometry (AID 488806;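 active = aptamer binding inhibition above 30%, about 3 SD of noise from non-fluorescent compounds; inactive = inhibition at or below 30%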). The settings on record: bead-bound GRK2, FAM-aptamer displacement, at 10 µM, stronger effect = higher value.
Beta-adrenergic receptor kinase 1 (Homo sapiens), sequence (P25098 whole entry, looked up): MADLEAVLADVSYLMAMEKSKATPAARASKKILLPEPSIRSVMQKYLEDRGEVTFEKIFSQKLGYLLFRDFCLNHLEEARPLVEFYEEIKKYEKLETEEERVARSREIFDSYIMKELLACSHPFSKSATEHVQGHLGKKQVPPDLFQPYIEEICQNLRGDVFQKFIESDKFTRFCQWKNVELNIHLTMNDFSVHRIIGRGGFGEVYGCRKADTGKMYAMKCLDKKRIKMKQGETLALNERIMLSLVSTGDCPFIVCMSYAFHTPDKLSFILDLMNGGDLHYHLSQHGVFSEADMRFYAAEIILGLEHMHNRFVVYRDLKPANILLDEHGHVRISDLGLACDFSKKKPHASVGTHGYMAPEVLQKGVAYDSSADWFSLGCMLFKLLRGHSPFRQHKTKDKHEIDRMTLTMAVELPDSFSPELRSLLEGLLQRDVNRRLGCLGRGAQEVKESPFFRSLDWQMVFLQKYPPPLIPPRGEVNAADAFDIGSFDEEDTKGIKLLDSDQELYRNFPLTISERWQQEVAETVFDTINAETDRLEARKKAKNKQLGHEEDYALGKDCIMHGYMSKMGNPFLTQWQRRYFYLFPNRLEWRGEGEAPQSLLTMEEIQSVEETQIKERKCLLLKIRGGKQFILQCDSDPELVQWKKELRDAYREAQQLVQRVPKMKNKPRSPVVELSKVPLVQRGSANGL
In assay [10] the target is Beta-2 adrenergic receptor (Homo sapiens) (UniProt P07550). The assay can be described thus: beta2AR agonists driving receptor internalization, pilot screen, cell-based, FAP fluorogen, flow cytometry, validation set (AID 504459;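 active = percent response above 42, roughly 3 SD of non-fluorescent test compounds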;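 also: agonist-driven loss of surface beta2AR via internalization measured by FAP dye flow cytometry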). Conditions: Am2.2-beta2AR cells, FAP surface receptor flow cytometry; at 10 µM; stronger effect = higher value.
Beta-2 adrenergic receptor (Homo sapiens), sequence (P07550 whole entry, looked up): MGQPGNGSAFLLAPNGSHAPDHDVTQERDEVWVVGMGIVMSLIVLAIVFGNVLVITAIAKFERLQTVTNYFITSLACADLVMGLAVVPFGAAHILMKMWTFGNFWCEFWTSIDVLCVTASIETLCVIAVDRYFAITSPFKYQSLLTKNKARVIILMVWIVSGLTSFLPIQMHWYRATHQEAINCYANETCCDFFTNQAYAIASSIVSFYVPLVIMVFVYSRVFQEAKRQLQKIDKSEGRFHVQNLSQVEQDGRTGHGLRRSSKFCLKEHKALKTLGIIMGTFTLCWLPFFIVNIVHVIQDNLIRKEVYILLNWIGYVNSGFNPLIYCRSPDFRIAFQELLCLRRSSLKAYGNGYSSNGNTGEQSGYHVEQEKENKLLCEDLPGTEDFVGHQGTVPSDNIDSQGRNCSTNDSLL
For assay [11], the target named is AP-2 complex subunit beta (Homo sapiens) (UniProt P63010). The assay can be described thus: inhibitors of arrestin peptide binding to AP2, pilot screen, biochemical, validation set, GST-AP2 beads, flow cytometry (AID 504541;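 active = inhibition above 54%, about 3 SD of non-fluorescent compounds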;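 also: AP2 carries R879A mutation and is captured from E. coli lysate; bead-bound FITC arrestin peptide fluorescence measuring arrestin peptide binding to AP2; 0% = DMSO wells and 100% = excess unlabeled arrestin peptide control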). Conditions: FITC arrestin peptide, at 10 µM, stronger effect = higher value, AP2 beta2 appendage fragment, R879A mutant.
AP-2 complex subunit beta (Homo sapiens), sequence (P63010 whole entry, looked up, the tested form may be a part, one chain of several): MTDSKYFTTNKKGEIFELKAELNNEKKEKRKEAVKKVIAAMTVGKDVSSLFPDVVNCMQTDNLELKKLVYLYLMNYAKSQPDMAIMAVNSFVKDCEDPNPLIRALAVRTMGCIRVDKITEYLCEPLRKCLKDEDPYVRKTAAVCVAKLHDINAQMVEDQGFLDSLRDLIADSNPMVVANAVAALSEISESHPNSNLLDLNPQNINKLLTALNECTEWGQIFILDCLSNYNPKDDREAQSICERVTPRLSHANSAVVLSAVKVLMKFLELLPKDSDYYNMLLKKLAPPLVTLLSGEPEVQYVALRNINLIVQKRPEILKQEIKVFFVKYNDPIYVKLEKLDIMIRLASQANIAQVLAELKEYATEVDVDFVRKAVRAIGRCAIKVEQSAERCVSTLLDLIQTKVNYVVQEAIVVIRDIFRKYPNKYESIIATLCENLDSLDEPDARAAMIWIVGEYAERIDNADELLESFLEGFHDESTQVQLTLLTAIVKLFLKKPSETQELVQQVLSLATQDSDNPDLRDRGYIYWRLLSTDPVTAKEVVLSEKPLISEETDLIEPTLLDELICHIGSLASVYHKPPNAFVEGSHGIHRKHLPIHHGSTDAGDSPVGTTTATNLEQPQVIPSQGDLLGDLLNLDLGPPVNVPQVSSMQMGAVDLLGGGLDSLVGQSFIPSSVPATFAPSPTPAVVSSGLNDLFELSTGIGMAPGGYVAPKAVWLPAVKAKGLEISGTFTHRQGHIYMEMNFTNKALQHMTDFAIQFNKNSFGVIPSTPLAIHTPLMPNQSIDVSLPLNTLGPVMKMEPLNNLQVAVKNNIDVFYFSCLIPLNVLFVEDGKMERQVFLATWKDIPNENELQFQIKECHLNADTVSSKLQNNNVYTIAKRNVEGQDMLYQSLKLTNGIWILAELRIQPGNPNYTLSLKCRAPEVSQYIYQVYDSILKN
Assay [12] can be described thus: yeast V-ATPase proton transport modulators, S. cerevisiae, pHLuorin, HTS validation (AID 504600).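 Also: plate controls were DMSO for no effect and reference compound for full effect.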 The settings on record: S. cerevisiae pHLuorin cytosolic pH, at 10 µM, stronger effect = higher value.
For assay [13], the system named is anti-desmoglein-3 scFv antibody binding to human DSG3. The assay can be described thus: inhibitors of anti-DSG3 scFv binding to DSG3, pilot screen, biochemical, validation compound set, bead-based, flow cytometry (AID 588368;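 active = binding below the plate cutoff, the plate median minus 3 SD, with a reading above zero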;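 also: signal is the median channel fluorescence of bead-bound GFP antibody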). Conditions: Protein G beads, DSG3-Fc, scFv-GFP binding, at 10 µM, stronger effect = lower value.
Assay [14] is described as follows: inhibitors of fungal efflux pumps CDR1, CDR2, MDR1, pilot screen, validation compound set, multiplex, phenotypic (AID 588506;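 active = efflux inhibition above 0.42, the validation set average plus 4 SD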;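 also: Nile Red retained in cells so higher fluorescence means more efflux inhibition; 0 = negative control wells and 1 = enniatin B 25 µM full block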). The settings on record: S. cerevisiae pump-expressing triplex, Nile Red efflux flow cytometry; at 10 µM; stronger effect = higher value; the pumps come from Candida albicans.
The target of assay [15] is ATP-binding cassette sub-family B member 6 (Homo sapiens) (UniProt Q9NP58). The assay can be described thus: ABCB6 transporter inhibitors, pilot screen, K562-ABCB6 cells, flow cytometry, validation set (AID 588550;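 active = inhibition above the screen-wide mean plus 3 SD, about 51%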;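 also: 0% = DMSO wells and 100% = benzethonium chloride 70 µM positive control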). The settings on record: K562-ABCB6 porphyrin accumulation, 1 h, at 10 µM, stronger effect = higher value.
ATP-binding cassette sub-family B member 6 (Homo sapiens), sequence (Q9NP58 whole entry, looked up): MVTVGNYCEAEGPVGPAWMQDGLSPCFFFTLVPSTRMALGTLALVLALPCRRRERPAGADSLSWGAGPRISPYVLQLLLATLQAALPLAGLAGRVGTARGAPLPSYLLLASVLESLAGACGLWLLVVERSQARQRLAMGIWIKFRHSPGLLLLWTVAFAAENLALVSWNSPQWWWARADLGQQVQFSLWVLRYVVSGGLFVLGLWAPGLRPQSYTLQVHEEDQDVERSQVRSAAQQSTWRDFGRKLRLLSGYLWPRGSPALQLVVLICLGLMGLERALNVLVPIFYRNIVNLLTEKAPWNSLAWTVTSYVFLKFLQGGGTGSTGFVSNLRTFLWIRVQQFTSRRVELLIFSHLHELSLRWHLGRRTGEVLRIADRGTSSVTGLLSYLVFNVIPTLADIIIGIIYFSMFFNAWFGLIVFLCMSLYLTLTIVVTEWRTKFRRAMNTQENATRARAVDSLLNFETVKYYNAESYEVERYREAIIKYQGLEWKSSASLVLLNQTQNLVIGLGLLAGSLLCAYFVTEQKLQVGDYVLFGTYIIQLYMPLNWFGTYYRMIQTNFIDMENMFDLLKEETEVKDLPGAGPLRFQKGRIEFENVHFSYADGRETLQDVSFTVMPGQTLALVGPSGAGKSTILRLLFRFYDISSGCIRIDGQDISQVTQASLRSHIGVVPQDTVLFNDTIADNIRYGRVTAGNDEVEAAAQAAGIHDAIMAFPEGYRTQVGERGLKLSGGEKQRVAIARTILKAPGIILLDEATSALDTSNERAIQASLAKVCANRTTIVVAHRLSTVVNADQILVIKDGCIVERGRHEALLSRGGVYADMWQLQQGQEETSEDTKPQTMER
A short description of assay [16]: promoters of myeloid differentiation in arrested cells, primary screen, cell-based, GFP/MAC1 double positive, flow cytometry, validation set (AID 588685;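 active = differentiation response of at least 50%, scaled between solvent and reference control, from cells with both markers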;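 also: compound exposure lasts four days before antibody staining and flow analysis; 0% = DMSO wells and 100% = 5 µM fulvestrant positive control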). The settings on record: ER-HoxA9 marrow cells, stronger effect = higher value, normalized: vehicle 0, fulvestrant 100.

In general, inhibition refers to the change of the read-out against control, counted positive when it falls.

Inconclusive results are not listed. Activity calls are given as the source filed them. Rule as the data show it, unless noted: active = response above about 15%; inactive = the rest.

Integrin beta-1 (Homo sapiens) + Integrin alpha-4 (Homo sapiens), sequence (P05556 whole entry, looked up): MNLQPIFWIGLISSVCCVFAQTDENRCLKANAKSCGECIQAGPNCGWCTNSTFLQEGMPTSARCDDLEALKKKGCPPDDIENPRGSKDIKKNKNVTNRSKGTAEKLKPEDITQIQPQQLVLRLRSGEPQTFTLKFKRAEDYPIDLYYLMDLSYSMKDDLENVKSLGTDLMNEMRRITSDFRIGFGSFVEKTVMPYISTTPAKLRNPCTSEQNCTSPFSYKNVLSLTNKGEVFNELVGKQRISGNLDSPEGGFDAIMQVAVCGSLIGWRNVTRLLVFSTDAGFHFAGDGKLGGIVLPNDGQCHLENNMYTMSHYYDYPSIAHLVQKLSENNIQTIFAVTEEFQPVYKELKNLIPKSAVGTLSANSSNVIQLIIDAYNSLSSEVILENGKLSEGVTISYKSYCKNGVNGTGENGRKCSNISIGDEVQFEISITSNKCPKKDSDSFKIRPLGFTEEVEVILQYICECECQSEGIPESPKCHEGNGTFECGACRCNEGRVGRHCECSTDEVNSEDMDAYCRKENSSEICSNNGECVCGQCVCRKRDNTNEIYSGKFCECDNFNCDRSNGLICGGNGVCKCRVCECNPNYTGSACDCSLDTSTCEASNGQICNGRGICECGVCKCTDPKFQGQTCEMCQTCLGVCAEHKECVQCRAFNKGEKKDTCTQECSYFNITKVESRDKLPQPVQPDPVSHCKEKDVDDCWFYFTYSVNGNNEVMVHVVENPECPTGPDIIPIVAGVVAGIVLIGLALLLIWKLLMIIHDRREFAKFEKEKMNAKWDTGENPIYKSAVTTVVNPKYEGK
Integrin beta-1 (Homo sapiens) + Integrin alpha-4 (Homo sapiens), sequence (P13612 whole entry, looked up): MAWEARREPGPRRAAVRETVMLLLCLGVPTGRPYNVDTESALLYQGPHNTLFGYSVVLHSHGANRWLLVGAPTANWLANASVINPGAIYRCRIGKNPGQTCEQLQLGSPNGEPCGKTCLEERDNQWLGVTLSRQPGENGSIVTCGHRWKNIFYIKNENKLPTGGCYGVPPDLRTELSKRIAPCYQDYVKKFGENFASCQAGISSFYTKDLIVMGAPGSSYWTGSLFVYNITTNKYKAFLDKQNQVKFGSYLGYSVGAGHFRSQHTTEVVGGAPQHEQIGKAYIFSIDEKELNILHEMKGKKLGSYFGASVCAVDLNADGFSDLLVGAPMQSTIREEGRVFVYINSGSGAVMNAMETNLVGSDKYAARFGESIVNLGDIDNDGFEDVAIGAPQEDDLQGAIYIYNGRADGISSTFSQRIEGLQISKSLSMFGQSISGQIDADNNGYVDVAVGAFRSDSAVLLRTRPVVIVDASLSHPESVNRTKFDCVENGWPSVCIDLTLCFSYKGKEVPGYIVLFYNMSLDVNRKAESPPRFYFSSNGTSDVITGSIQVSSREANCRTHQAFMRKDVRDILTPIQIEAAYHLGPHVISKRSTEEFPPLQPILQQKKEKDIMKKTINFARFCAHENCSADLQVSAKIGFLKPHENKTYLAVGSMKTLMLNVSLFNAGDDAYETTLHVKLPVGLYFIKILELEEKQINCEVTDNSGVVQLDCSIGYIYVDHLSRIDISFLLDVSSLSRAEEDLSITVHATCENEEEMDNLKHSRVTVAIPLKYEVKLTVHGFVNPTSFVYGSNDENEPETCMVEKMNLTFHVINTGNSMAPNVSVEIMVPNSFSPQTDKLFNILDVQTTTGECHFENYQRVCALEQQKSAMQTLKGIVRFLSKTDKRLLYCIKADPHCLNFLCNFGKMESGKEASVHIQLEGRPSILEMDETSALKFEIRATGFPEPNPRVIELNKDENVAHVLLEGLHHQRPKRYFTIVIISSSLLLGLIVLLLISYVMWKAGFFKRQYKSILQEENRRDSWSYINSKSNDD

As to `COc1ccc(CN2CCCCC2C(=O)Nc2ccc(OC)c(OCC(C)C)c2)cc1OC` (stereo not given), in assay [1], the percent of DMSO control GFP is 100% (inactive). The GFP response vs DMSO in assay [2] is 103% (inactive); in [4] it was 90.7% (inactive). Moreover, in assay [3], the percent response of DMSO control was 101% (inactive). For the same compound, the GFP response, % of DMSO in assay [5] is 104% (inactive). The same compound returned a double positive events in [6] of 54.3%. The vesicle binding response in assay [6] is 29% (active). Moreover, the inhibition in assay [7] is -0.45% (inactive); in [11], 18.5% (inactive); in assay [15], 4% (inactive). Moreover, in assay [8], the superoxide response (% of plate) was 95% (inactive). Besides, in [9], the aptamer binding inhibition is 2% (inactive). Further, the response is -10.2% (inactive) in [10] and -0.65% (inactive) in assay [12]. For the same compound, the binding (% of control) in assay [13] is 95.9% (inactive). The efflux inhibition (fraction of control) in assay [14] was -0.35 (inactive). Further, in [16], the differentiation response is 2.2% (inactive).

Consider `CC(=O)N(CCC1(c2ccc(C)cc2)CCOC(C(C)C)C1)Cc1ccco1` (stereo not given), for which the percent of DMSO control GFP in assay [1] was 93.9% (inactive). Also, the GFP response vs DMSO in assay [2] is 108% (inactive); in assay [4] it was 82% (inactive). The percent response of DMSO control in assay [3] is 116% (inactive). Moreover, in [5], the GFP response, % of DMSO was 96.6% (inactive). This compound came in with a double positive events in [6] of 46.3%. The vesicle binding response in assay [6] is 74.9% (active). In addition, the values for the inhibition in assay [7], in assay [11] and in assay [15] were -16.8% (inactive), 3.24% (inactive) and 9% (inactive), respectively. Also, the superoxide response (% of plate) in [8] was 99.9% (inactive). Besides, the aptamer binding inhibition in assay [9] was -4% (inactive). Further, the response in [10] is -3.21% (inactive); in assay [12] it was -0.03% (inactive). Also, the binding (% of control) in [13] is 99.6% (inactive). In assay [14], the efflux inhibition (fraction of control) was 0.05 (inactive). Further, in [16], the differentiation response is -1.64% (inactive).

Turning to `Nc1c(C(=O)c2ccccc2)oc2ccccc12`, the percent of DMSO control GFP in assay [1] was 101% (inactive). In addition, the GFP response vs DMSO is 96.2% (inactive) in assay [2] and 93.3% (inactive) in assay [4]. For the same compound, in [3], the percent response of DMSO control was 100% (inactive). For the same compound, the GFP response, % of DMSO in assay [5] is 74.2% (inactive). Moreover, in assay [6], the double positive events is 66%. Also, the vesicle binding response in assay [6] was 198% (inactive). Further, the inhibition was -2.53% (inactive) in assay [7], -8.74% (inactive) in assay [11] and -18% (inactive) in [15]. Besides, in [8], the superoxide response (% of plate) was 89.5% (inactive). The aptamer binding inhibition in assay [9] was -1% (inactive). Further, the response in assay [10] was -9.17% (inactive); in assay [12] it was 1.23% (inactive). The binding (% of control) in [13] is 86.9% (inactive). The efflux inhibition (fraction of control) in assay [14] is -0.32 (inactive). The differentiation response in assay [16] was 24.7% (inactive).

Consider `C=C(C)[C@@H]1CC=C(CN2CCC(N3CCC(C(=O)N4CCCC4)CC3)CC2)CC1`, for which the percent of DMSO control GFP in assay [1] is 105% (inactive). For the same compound, the GFP response vs DMSO in [2] was 91.9% (inactive); in [4], 92% (inactive). In [3], the percent response of DMSO control is 120% (inactive). In addition, the GFP response, % of DMSO in assay [5] was 101% (inactive). For the same compound, the double positive events in [6] was 60.1%. Further, the vesicle binding response in assay [6] is 292% (inactive). The inhibition in assay [7] was 1.62% (inactive); in [11], -12.5% (inactive); in [15], -18% (inactive). Besides, in assay [8], the superoxide response (% of plate) is 92.9% (inactive). Further, in assay [9], the aptamer binding inhibition was -18% (inactive). Also, the results for the response in [10] and in assay [12] were -3.2% (inactive) and 1.83% (inactive), respectively. In addition, the binding (% of control) in [13] was 130% (inactive). For the same compound, the efflux inhibition (fraction of control) in assay [14] was 0.08 (inactive). Moreover, the differentiation response in [16] was 6.11% (inactive).

For `COc1cc(C(=O)NCCc2c[nH]c3ccccc23)ccc1OCc1c(C)noc1C`, the percent of DMSO control GFP in [1] was 96.7% (inactive). Also, the figures for the GFP response vs DMSO in [2] and in assay [4] were 106% (inactive) and 120% (inactive), respectively. Besides, the percent response of DMSO control in [3] was 98.6% (inactive). Also, the GFP response, % of DMSO in assay [5] was 93.5% (inactive). For the same compound, in assay [6], the double positive events turned out to be 56%. Further, the vesicle binding response in [6] was 295% (inactive). For the same compound, the inhibition was -15.4% (inactive) in assay [7], -0.24% (inactive) in [11] and 3% (inactive) in assay [15]. In assay [8], the superoxide response (% of plate) was 110% (inactive). Besides, the aptamer binding inhibition in assay [9] was 0% (inactive). Also, the response in assay [10] is 6.37% (inactive); in assay [12] it was 1.87% (inactive). Moreover, the binding (% of control) in assay [13] was 107% (inactive). For the same compound, in [14], the efflux inhibition (fraction of control) is -0.03 (inactive). In addition, the differentiation response in assay [16] was 10.4% (inactive).
